Assay outcomes as filed in PubChem.
Cardiac RTF inh: cardiac RTF calcium desensitization; hit rate 0.12% among 340,000; P19429+P45379; IANBD-labeled cardiac RTF, Ca2+ fluorescence; inhibition, % at 7.15 µM; AID 493244;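 active means inhibition above the mean inhibition of all tested compounds plus 3 SD, cut at about 17% in these data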;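 further: assay run at fixed EC70 calcium of 1.6 mM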
LANA-H2A inh: blocks KSHV LANA binding to histone H2A/H2B. Q9QR71. cell-free LANA-H2A/H2B peptide, fluorescence polarization. inhibition, % (concentration not given with the values). hit rate 0.6% among 320,000. AID 2629; in the data active means inhibition mostly above about 10%, no sharp cut-off; inactive means mostly below about 6.7%
Keap1 Nrf2 FP: inhibitors of human Keap1-Nrf2 protein-protein interaction | Q14145 | Keap1 Kelch-Nrf2 peptide fluorescence polarization, 1536-well | inhibition, % at 9.4 µM | hit rate 0.15% among 340,000 | AID 504523; in the data active means inhibition above about 12%;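 further: human Keap1 Kelch domain with fluorescein labeled Nrf2 9mer peptide probe; 0% = neutral control wells and 100% = peptide positive control; higher means more block of Keap1 binding to Nrf2 peptide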
RTF Ca sens act: cardiac RTF calcium sensitization; hit rate 0.24% among 340,000; activation, % at 7.2 µM; AID 493008; IANBD-labeled TnC RTF fluorescence at EC20 calcium; 0% EC20 calcium, 100% full calcium;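 active means activation above the mean over all tested compounds plus 3 SD, cut at about 30% in these data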;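 further: rise in fluorescence read as greater calcium sensitivity of cardiac thin filaments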
LANA DNA inh: inhibitors of KSHV LANA C-terminal domain DNA binding. MBP-C-LANA/FAM-LBS DNA binding, fluorescence polarization. hit rate 0.078% among 340,000. inhibition, % at 9 µM;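 active means highest replicate inhibition at or above 60% at 9 µM, even if other replicates fall short; inactive means all replicates below 60% inhibition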;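 further: 0% = neutral control wells and 100% = 4 µM acridine orange control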
RTF Ca inh conf: cardiac RTF calcium sensitivity inhibition, confirmation. shares compounds with Cardiac RTF inh. reconstituted cardiac thin filaments, calcium sensitivity fluorescence. inhibition, % at 7.15 µM. hit rate 8% among 360; in the data active means inhibition above about 18%
Numbers without * were called inactive; · = no result shown; ! = not confirmed by another sample. This is a sample that favours compounds with a hit; in the whole collection about 0.98% have one here.

SMILES	Cardiac RTF inh	LANA-H2A inh	Keap1 Nrf2 FP	RTF Ca sens act	LANA DNA inh	RTF Ca inh conf
O=C(Cn1nnc2ccccc2c1=O)Nc1ccc(S(=O)(=O)N2CCOCC2)cc1	17*	1	3	1	3	-1
CCC(=O)OC1(C)C(=O)C2=COC(c3ccc(OC)cc3)=CC2=C(Br)C1=O (configuration not stated)	17*	7	-1	-13	7	-2
Cc1cc(C)nc(N/N=C2/CCCC/C2=C\c2ccccc2)n1	0	1	-1	0	-2	·
Cc1ccc(C2(C)NC(=O)N(CC(=O)NNC(=O)c3ccoc3C)C2=O)cc1 (configuration not stated)	1	-2	3	-2	-2	·
Cc1cc(C)c(-c2c(O)c3cccc4c3n(c2=O)CCC4)c(C)c1	-5	1	-1	-4	1	·
COc1ccccc1NS(=O)(=O)c1cc(NC(=O)c2sccc2C)ccc1N1CCCC1	25*	-2	-2	-5	-1	3
CN(C)CCCN1C(=O)c2cccc3c(Br)ccc(c23)C1=O	-18	4	-1	15	2	·
CC1(C)C(/C=C/C=C/C=C/C=C2\N(CCCCS(=O)(=O)O)c3ccc4ccccc4c3C2(C)C)=[N+](CCCCS(=O)(=O)[O-])c2ccc3ccccc3c21	20*	10	-8	-11	27	-46
CCN1C(=O)/C(=C/C2=Cc3ccccc3OC2C)SC1=S (configuration not stated)	·	-2	·	·	·	·
CCN(CC(=O)Nc1ccccc1C(F)(F)F)C(=O)c1cc(-c2ccccc2)nn1-c1ccccc1	1	1	·	-5	·	·
Cc1cc(N2C(=O)C3C4CC(c5ccccc5)C(C4)C3C2=O)no1 (configuration not stated)	-11	6	-2	10	0	·
Cc1ccccc1N1CCN(C2=NC(=O)/C(=C\c3cccs3)S2)CC1	19*	-1	1	0	0	0
CCc1ccc([C@@H]2C[C@H]3CN(Cc4ccccc4OC)C(=O)[C@]34CCCN24)cc1	55*	0	-1	1	1	-5
COc1ccccc1NS(=O)(=O)c1cc(NC(=O)c2sccc2C)ccc1N1CCOCC1	16	3	-1	-6	0	·
Cc1ccc(/C=c2/sc3nnc(-c4ccccc4Cl)n3c2=O)o1	-4	-2	-3	-1	1	·
C=CCN(CC=C)C(=O)C1CCN(S(=O)(=O)c2ccc(-n3cnnn3)cc2)CC1	-9	-2	-1	-4	-1	·
COc1ccc(OC)c(-n2c(SCC(=O)N3CCc4ccccc43)nc3c(c2=O)SCC3)c1	40*	-2	1	1	0	-3
O=C(Nc1ccc(N2CCOCC2)c(S(=O)(=O)Nc2ccccc2Cl)c1)c1ccc(F)cc1	24*	3	0	-9	0	1
O=C(COC(=O)CCSc1ccc(Cl)cc1)NCc1ccccc1Cl	18*	10	1	-1	-2	-3
COCCn1c(SCC(=O)Nc2ccc(NC(C)=O)cc2)nc2c([nH]c3ccccc32)c1=O	19*	-1	-1	0	1	-5
COc1ccc(COc2cc(-c3cccc(OC)c3)nc3ccc(NC(=O)c4ccc(N(C)C)cc4)cc23)cc1	-4	0	-6	0	0	·
CCOC(=O)C1(CC2CC2)CCN(Cc2cn(C)c3ccccc23)CC1	17*	-3	-1	0	2	-7
O=C(/C=C/c1ccc2c(c1)OCO2)NCCS(=O)(=O)N1CCN(c2ccc(F)cc2)CC1	-6	-1	-4	-11	-1	·
Cc1ccc2nc(-c3ccc(SCC(=O)Nc4ccc5c(c4)OCCO5)nc3)[nH]c2c1	0	4	-4	-3	1	·
Cc1ccc(NS(=O)(=O)c2ccc(/C=C/C(=O)O)cc2)cc1Cl	21*	3	1	-1	1	-7
SMILES	Cardiac RTF inh	LANA-H2A inh	Keap1 Nrf2 FP	RTF Ca sens act	LANA DNA inh	RTF Ca inh conf
O=C(NCCc1c[nH]c2ccccc12)C(=O)NCC1OCCN1S(=O)(=O)c1ccccc1 (configuration not stated)	18*	2	0	-1	0	-5
Cc1ccc(NC(=O)CN2CCN(S(=O)(=O)c3ccc(F)cc3)CC2)cc1C	3	-2	1	-1	-1	·
O=C(Nc1ccc(F)cc1)Nc1ccc(N2CCCC2)c(S(=O)(=O)Nc2ccccc2Cl)c1	-8	11	0	7	0	·
O=C(CSc1ccc(-c2nc3ccccc3[nH]2)cn1)Nc1ccc2c(c1)OCCO2	21*	0	-2	-1	1	-3
COc1cc(/C=C2\SC(=S)N(C(C(=O)O)c3ccccc3)C2=O)cc(OC)c1OC (configuration not stated)	28*	6	0	11	-1	-4
CCN1CCN(S(=O)(=O)c2ccc(Cl)c(C(=O)NC3CCCCC3)c2)CC1	-9	4	-4	-3	2	·
CCOC(=O)C(CO)(NC(C)=O)C(=O)OCC	-12	0	-6	6	-1	·
O=C(OCC1CC(c2ccccc2)=NO1)c1ccc(Br)cc1 (configuration not stated)	18*	1	-1	2	3	-1
CCCCN(C(=O)c1c(CC)noc1C)c1c(N)n(CCCC)c(=O)[nH]c1=O	-9	5	-1	-4	0	·
COc1cc(CNC2CCCC2)cc(OC)c1	18*	3	1	-2	-1	-2
CC(C)(CNS(C)(=O)=O)SCc1ccc(Cl)cc1	17*	-1	-3	2	-1	-5
CN1CCCC(CN2c3ccccc3Sc3ccccc32)C1 (configuration not stated)	24*	-5	0	-5	0	-2
Nc1c(S(=O)(=O)O)cc(NC(=O)c2ccccc2)c2c1C(=O)c1ccccc1C2=O	35*	0	-7	-11	1	5
Cc1cccc(-c2noc(CN(C)C(=O)c3ccc4c(c3)OCO4)n2)c1	-4	11	-1	-6	0	·
O=C(c1ccc(Cl)cc1)c1cnc2ccccn12	18*	1	-1	3	1	-1
Cc1ccc(C)c(OCCC(=O)OCC(=O)NCCc2ccc(S(N)(=O)=O)cc2)c1	-10	2	-4	2	2	·
O=C(O)c1cc(NC(=O)c2cccc(C(=O)Nc3cc(C(=O)O)cc(C(=O)O)c3)c2)cc(C(=O)O)c1	-7	7	-1	1	0	·
Oc1cccc2ccc[n+](CC(O)Cn3c4ccccc4c4ccccc43)c12 (configuration not stated)	19*	8	3	5	2	-1
CC(Sc1nc(=O)cc(N)n1CCc1ccccc1)C(=O)NCc1ccccc1 (configuration not stated)	19*	2	0	-3	-1	-1
CCOC(=O)c1c(N)sc2c(OC)c(Br)ccc12	21*	2	-2	-8	1	-6
CC(=O)Nc1ccc2ccccc2c1	24*	1	0	-8	0	-2
O=C(c1ccc(Cl)cc1Cl)N1CCN(c2ccc(N3CCOCC3)nn2)CC1	-5	3	-3	5	1	·
